Screening results from PubChem BioAssay.
Compounds with a hit are over-represented: about 3.9% of the library has one in this group of screens.
3CLpro inhibitor – SARS-CoV 3CLpro protease inhibition | P0C6X7 | recombinant SARS-CoV 3CLpro, quenched FRET peptide cleavage | inhibition, % at 6 µM | 290,000 tested, 0.14% active; in the data active = inhibition above about 12%
Vc quorum ag – inducers of Vibrio cholerae quorum light production without autoinducers | 350,000 tested, 0.16% active | activation, % at 18.7 µM | AID 588436 | V. cholerae BH1578 lux reporter, luminescence, 6 h; in the data active = activation mostly above about 9.7%, no sharp cut-off
GDH-TPI counter – counter-screen for M. tuberculosis FBA inhibitors: GDH-TPI coupled enzymes. GDH-TPI coupled enzyme counterscreen, NADH absorbance. inhibition, % at 4.8 µM. 360,000 tested, 1.2% active. AID 588335; in the data active = inhibition above about 30%;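 note: 0% = DMSO wells and 100% = wells lacking the enzyme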
Mtb FBA inh – inhibitors of M. tuberculosis fructose-bisphosphate aldolase; AID 588726; inhibition, % at 1 µM; 360,000 tested, 2.3% active; P9WQA3; purified M. tuberculosis FBA, fluorescence read-out; in the data active = inhibition above about 27%;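 note: 0% = vehicle and 100% = reference inhibitor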
Target sequence (P9WQA3 whole entry, looked up): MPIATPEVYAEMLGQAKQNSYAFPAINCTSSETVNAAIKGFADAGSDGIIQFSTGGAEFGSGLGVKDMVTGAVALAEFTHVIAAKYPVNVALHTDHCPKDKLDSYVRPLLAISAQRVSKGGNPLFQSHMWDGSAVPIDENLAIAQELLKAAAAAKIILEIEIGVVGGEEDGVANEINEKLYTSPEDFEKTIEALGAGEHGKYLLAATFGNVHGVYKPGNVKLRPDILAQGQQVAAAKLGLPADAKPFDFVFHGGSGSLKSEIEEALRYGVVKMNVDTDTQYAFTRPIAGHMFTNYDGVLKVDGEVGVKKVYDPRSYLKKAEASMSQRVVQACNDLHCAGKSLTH
PrPC TRFRET – reduces human prion protein on the cell surface | cell surface PrPC, TR-FRET read-out | inhibition, % at 13.8 µM | 370,000 tested, 0.43% active | P04156; in the data active = inhibition above about 24%; note: 0% = median of the test wells and 100% = reference compound wells
* = called active by the depositor; i = inactive; . = no result given; + = active, no number.

SMILES	3CLpro inhibitor	Vc quorum ag	GDH-TPI counter	Mtb FBA inh	PrPC TRFRET
CCn1c(NC(=O)c2cccs2)nc2ccccc21	3.8	i	35.6*	0.6	1.2
COc1ccc(CCNC(=O)Nc2ccc3c(c2)c(=O)n(C)n3Cc2ccc(F)cc2)cc1OC	.	-0.1	10.1	117.9*	7.9
COc1ccc2c(C)cc(SC3CCOC3=O)nc2c1 (stereo unspecified)	2.9	-0.4	14.2	-0.3	16.3
CCOC(=O)CN1C(=O)/C(=C/c2ccccc2Br)Oc2ccccc21	0.4	i	7.8	7.2	-3.7
Cn1c(=O)n(C)c2cc(/C=N/N=C3/NC(=O)C(CC(=O)O)S3)ccc21 (stereo unspecified)	0.3	-0.3	38.0*	-0.8	-5.1
N/C(=N\N=C\c1ccc(O)c(O)c1)c1nonc1N	-0.3	-0.5	41.2*	-2.3	-7.4
CCCCC(Sc1nc(N)c(NC(=O)c2ccco2)c(=O)[nH]1)C(=O)O (stereo unspecified)	-1.5	-0.1	-0.3	-0.5	3.0
COc1ccc(-c2cc(C(=O)N3CCCCCC3)c3ccccc3n2)cc1	.	-2.4	14.8	150.0*	8.0
Cc1cc(C(=O)N/N=C/c2c(C)n(C)c3ccccc23)n[nH]1	0.8	i	56.8*	0.1	5.2
O=[N+]([O-])c1ccc(CNCc2cc(Cl)ccc2O)cc1	.	2.8	2.2	4.5	-6.0
COc1cccc(/C=N/Nc2nn3cnnc3c3ccccc23)c1	-3.9	0.3	23.4	0.6	-3.6
COc1ccc(C(=O)N/N=C\c2ccc(OC)c(COc3ccccc3Br)c2)c(OC)c1	1.2	0.3	35.4*	7.7	7.5
COCCNC(=O)[C@H](C)[C@H]1C[C@]1(C)[C@H](NC(=O)OCc1ccccc1)c1ccccc1	-1.1	0.4	2.2	167.7*	-1.1
Cc1cc(C)n2nc(SCc3ccccc3F)nc2n1	0.9	0.6	-4.4	+	9.7
O=C1CCCC2=C1C(c1ccc(O)cc1)c1c(ccc3ccccc13)N2 (stereo unspecified)	5.7	i	4.4	160.3*	11.4
CC1(C)Cc2c(c(N3CCOCC3)nc3sc4c(NCCN)ncnc4c23)CO1	.	-0.4	46.8*	12.4	19.2
Cc1ccccc1N/N=C/c1ccc(C#N)cc1	2.0	59.9*	2.6	-0.1	10.1
COc1ccc(C(=O)c2cnc(/N=C/N(C)C)s2)cc1	0.8	-0.7	32.9*	2.2	-19.7
O=C1/C(=C/c2ccccc2)N=C(N2CCOCC2)N1c1cccc(Cl)c1	-2.0	-0.2	32.1*	11.0	13.9
c1ccc(N/N=C2\CCCc3ccccc32)nc1	-1.0	i	31.7*	-3.9	3.6
O=C1c2c(O)cc(O)cc2O[C@@]12c1c(cc(O)c3c1O[C@H](c1ccc(O)cc1)[C@@H](O)C3)O[C@@H]2c1ccc(O)cc1	0.8	1.2	36.2*	5.9	-3.4
COc1cccc(Cn2c(N)c(C#N)c3nc4ccccc4nc32)c1OC	1.5	-0.3	7.2	7.4	-12.7
Cc1nc(S/C(=C/c2ccc(-c3cccc(Cl)c3)o2)C(=O)O)n[nH]1	-0.5	.	6.3	-2.9	-3.0
CC(=O)c1ccc(N2C(=NC(=O)CCC3CCCC3)SC3CS(=O)(=O)CC32)cc1 (stereo unspecified)	0.2	-0.3	-3.1	3.0	6.2
O=C(CNC(=O)c1ccc2ccccc2c1)NCc1ccccc1F	2.0	i	-1.0	-0.8	1.1
SMILES	3CLpro inhibitor	Vc quorum ag	GDH-TPI counter	Mtb FBA inh	PrPC TRFRET
C=CCO[C@H]1CN(C(=O)OC)[C@@H]2C[C@H]1Oc1ccccc12	.	.	.	.	-6.6
O=C(NCc1ccco1)c1cc2nc(-c3ccc4c(c3)OCO4)cc(C(F)(F)F)n2n1	0.4	-0.4	21.4	0.0	-8.1
COc1cc(CN2C[C@@H](CO)O[C@@H](n3cnc4c(N5CCN(C)CC5)ncnc43)C2)cc(OC)c1OC	.	-0.7	1.3	-1.1	-4.8
Cc1cccc(-n2c(O)c(/C=N/NC(=O)c3ccccc3Cl)c3ccccc3c2=O)n1	4.0	-0.2	34.6*	26.6	-15.6
COc1cccc(-c2nnc(Nc3nc4c(F)cccc4s3)o2)c1	-3.0	0.9	59.3*	133.7*	0.1
O=C(NCc1ccc(F)cc1)c1cc(C2CCCCN2S(=O)(=O)c2ccc(F)cc2F)on1 (stereo unspecified)	.	-0.4	7.1	-2.9	9.3
N#Cc1ccc(C23OCCN2CCn2nc4ccccc4c23)cc1 (stereo unspecified)	.	-0.9	5.2	6.0	-7.2
Cc1c(/C=N/Nc2nc3ccccc3[nH]2)c2ccccc2n1C	-1.1	i	32.4*	1.3	17.2
CCOC(=O)c1c(/N=C/N(C)C)sc(/C=N/Nc2ccccc2)c1-c1ccccc1Cl	-1.2	i	10.9	0.2	-0.2
Cc1c(Nc2cc(=O)oc3ccccc23)c(=O)n(-c2ccccc2)n1C	-0.9	16.7*	2.8	-5.0	6.2
CN(C)c1nc(N)c([N+](=O)[O-])c(NCc2ccccc2)n1	-1.7	-0.2	42.0*	0.1	-1.3
CCOc1ccccc1NC(=O)NCCCCc1ccccc1	3.0	-3.2	4.7	-0.7	0.9
O=C(Nc1ccc(F)cc1F)c1cccn1-c1ncc(C(F)(F)F)cc1Cl	5.8	i	-1.2	0.0	14.5
CN(CC(=O)Nc1ccc(F)cc1)C(=O)c1cc(-c2cccs2)nn1-c1ccccc1	.	i	6.3	1.4	-1.8
COc1cc(C(=O)N2CCCN(C)CC2)cc(OC)c1C	0.4	i	-6.9	1.5	0.3
CCC(CC)C(=O)N1N=C(c2ccc(NS(C)(=O)=O)cc2)CC1c1ccccc1 (stereo unspecified)	0.3	-0.6	22.8	+	7.2
CCOC(=O)/C(=C/c1c(C)n(C)c2ccc([N+](=O)[O-])cc12)C(C)=O	0.4	-0.2	31.5*	-8.2	-18.2
CCC(CC)C(=O)N(C)c1c(C)nc2c(OCC(=O)C(C)(C)C)cccn12	.	0.1	0.9	-1.1	-7.3
COc1cccc(CNS(=O)(=O)c2ccc3c(c2)C(C)(C)C(=O)N3C)c1	-1.5	i	5.6	3.4	.
Fc1ccc(Nc2c(-c3ccco3)nc3ccccn23)cc1	2.0	i	4.0	133.4*	15.8
Cc1ccc(CNC(=O)c2ccccc2N(C)S(C)(=O)=O)cc1	-0.8	-0.5	9.5	3.1	3.5
Cc1cc(=O)oc2cc(OCC(=O)NC3CC(C)(C)NC(C)(C)C3)ccc12	-1.8	-0.2	16.0	21.2	1.9
O=C(NCC1CCCO1)C(=O)N/N=C/c1c(F)cccc1Cl (stereo unspecified)	-4.1	-6.9	-6.9	-6.6	3.7
Cc1ccc(NC(=O)OC2CC3CC2[C@H]2CCCCN2[C@H]3C)cc1 (stereo partly specified)	.	.	.	.	-1.7
CCOc1cc(/C=N/N=C2/NC(=O)C(CC(=O)O)S2)ccc1OCc1ccc(Cl)cc1 (stereo unspecified)	5.5	-2.0	31.9*	-12.7	-6.2
CCCOc1ncnc2c1[nH]c1ccccc12	3.2	.	5.5	25.1	12.6
CCN(CC)c1ccc(C=Nc2ccc(OC)c(S(=O)(=O)N3CCOCC3)c2)c(O)c1	.	1.1	32.3*	-1.3	-3.9
CCN1c2ccccc2-c2nc3ccccc3n2C1c1ccco1 (stereo unspecified)	2.2	-0.3	8.7	+	8.6
